Screens as filed in PubChem.
IDE exosite inh – exo-site inhibitors of human insulin-degrading enzyme; actives 6.3% (n = 17,000); purified IDE, FL-6b probe fluorescence polarization; hits give low values; P14735; z-score at 20 µM; AID 1259349;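 active = z-score of -3 or lower, meaning strong loss of probe binding signal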;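 note: His-tagged human IDE residues 42-1019 made in E. coli with 30 nM FL-6b probe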
Calls only. The list is a sample of the results.

For C[C@@H]1CN([C@H](C)CO)C(=O)CCCn2cc(nn2)CO[C@@H]1CN(C)C(=O)Oc1ccc2ccccc2c1 the results were IDE exosite inh inactive.
O=C1CNC[C@@H]2[C@H](c3ccc(Br)cc3)[C@@H](CO)N12 was read as IDE exosite inh inactive.
`O=C([C@H]1N[C@H]2c3cccc(=O)n3C[C@H]2[C@@H]1CO)N1CCCCC1` gave IDE exosite inh inactive.
Screening COC(=O)[C@@H]1[C@@H](CO)[C@@H]2Cn3c(ccc(-c4ccc(F)cc4)c3=O)[C@H]1N2C(=O)c1ccccc1F returned IDE exosite inh inactive.
COC(=O)[C@H]1[C@H](CO)[C@H]2Cn3c(cccc3=O)[C@@H]1N2CCc1ccccc1 was read as IDE exosite inh inactive.
For OC[C@@H]1[C@@H]2c3ccccc3NC[C@@H]2N1Cc1cccnc1 the results were IDE exosite inh inactive.
`COc1ccccc1CN1[C@H](CO)[C@H](c2ccccc2)C12CN(C(=O)Cc1ccccc1)C2` gave IDE exosite inh inactive.
For O=C(Cc1ccncc1)N1CCCCN2[C@@H](CO)[C@@H](c3ccc(C#CC4(O)CCCC4)cc3)[C@@H]2C1 the results were IDE exosite inh inactive.
